Compound activity: PubChem, National Center for Advancing Translational Sciences (NCATS)
SW480 rerep = inducers of DNA re-replication in SW480 colon cancer cells; SW480 DNA re-replication, Hoechst DNA content imaging, 48 h; Potency, µM (top dose mostly 46.1 µM), actives largely listed as activators; hit rate 1.8% among 340,000; AID 624297; also: nearly all actives have a fitted effect of over 55% in size
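Hoechst fluorescence of nuclei (405 nm excitation, 500-530 nm emission) measured by plate-scanning imager after 48 hr compound exposure at 37 C; re-replication scored as increased number of nuclei with elevated intensity.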
VP16 counter = inhibits Gal4-VP16 luciferase reporter, ROR gamma counter-screen; Drosophila S2 Gal4-VP16 UAS-luciferase, luminescence, 20 h; Potency, µM (top dose mostly 53.6 µM), hits mostly inhibitors; hit rate 3.5% among 310,000; AID 2546;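 also: Gal4-VP16 expression switched on by copper sulfate through the metallothionein promoter; nearly all actives have a fitted effect of over 50% in size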
MCF10A rerep = inducers of DNA re-replication in MCF 10A breast cells; MCF 10A DNA re-replication, Hoechst nuclear intensity, 48 h; Potency, µM (highest dose often 46.1 µM), usual class: activators; hit rate 2.9% among 350,000; also: nearly all actives have a fitted effect of over 50% in size
ELG1 repair inh = ELG1-dependent DNA repair inhibition | HEK293T ELG1-luciferase reporter, luminescence, 16 h; DNA damage induced by 5-fluorouridine | Potency, µM (series often up to 46.1 µM), hits mostly inhibitors | hit rate 2.3% among 330,000 | AID 504467; also: nearly all actives have a fitted effect of over 55% in size
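In this reporter screen, reduction of luminescence relative to DMSO vehicle indicated activity. Compounds and 5-fluorouridine were added together to 2,000 cells per well, incubated for 16 hr at 37 °C, then developed with ONE-Glo.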
RORgamma inh = inhibitors of mouse ROR gamma transcriptional activity; P51450; Drosophila S2 Gal4-RORgamma UAS-luciferase reporter, 20 h; Potency, µM (top dose mostly 53.6 µM), usual class: inhibitors; hit rate 5.4% among 310,000; also: nearly all actives have a fitted effect of over 60% in size
Target sequence (P51450 whole entry, looked up, the tested form may be a part): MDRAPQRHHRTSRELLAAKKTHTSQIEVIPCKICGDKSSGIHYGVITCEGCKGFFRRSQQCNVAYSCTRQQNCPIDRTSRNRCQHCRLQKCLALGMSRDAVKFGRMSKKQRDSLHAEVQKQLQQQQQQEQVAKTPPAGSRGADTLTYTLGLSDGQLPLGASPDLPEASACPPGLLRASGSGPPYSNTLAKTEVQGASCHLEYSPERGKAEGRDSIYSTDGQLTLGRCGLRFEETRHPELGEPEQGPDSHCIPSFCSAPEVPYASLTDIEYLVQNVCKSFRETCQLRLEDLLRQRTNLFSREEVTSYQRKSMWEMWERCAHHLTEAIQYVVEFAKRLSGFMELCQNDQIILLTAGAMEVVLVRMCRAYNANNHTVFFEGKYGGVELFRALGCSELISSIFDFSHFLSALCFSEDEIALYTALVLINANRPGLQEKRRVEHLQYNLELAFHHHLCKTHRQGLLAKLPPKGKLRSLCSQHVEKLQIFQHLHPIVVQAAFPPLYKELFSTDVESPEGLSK
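Compounds are pin-transferred onto Drosophila Schneider cells expressing a copper-inducible Gal4–ROR gamma transactivation domain fusion. After 1 hr, copper sulfate is added to 700 uM final; luciferase is read 20 hr later.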
Large screens that a line does not name were inactive. An excerpt weighted towards active compounds, which were near 10% of everything screened. Calls follow the shape of the dose curve; as a rule, active = well fitted curve in the direction sought with a large enough effect; inconclusive = small, poorly fitted or top-dose-only effect, or another doubt; inactive = no such curve, though single readings can be large; an effect the other way counts as inactive or inconclusive.

Cc1cc(C(=O)CSc2nc(N)cc(N)n2)c(C)n1-c1cccc(F)c1	none
CCOc1ccccc1C(=O)N1CCN(c2cccc(Cl)c2)CC1	SW480 rerep 0.41µM, MCF10A rerep inconclusive
Nc1nc(CN2CCN(c3ccccc3)CC2)nc(N2CCCc3ccccc32)n1	MCF10A rerep inconclusive
Cc1nn(-c2ccccc2)c(N2CCCC2)c1/C=N/NC(=O)c1cc(-c2cccs2)nc2ccccc12	ELG1 repair inh 15µM
CCCC[n+]1ccn(-c2nc3ccccc3nc2[N-]S(=O)(=O)c2cccs2)c1	SW480 rerep 16µM, MCF10A rerep inconclusive, ELG1 repair inh 21µM
Cc1cccc(C(=O)NC(=S)NNC(=O)c2ccccc2Cl)c1	VP16 counter inconclusive, MCF10A rerep inconclusive, RORgamma inh 4.5µM
O=C(/C=C/c1ccco1)NC(=S)Nc1cc(-c2nc3ccccc3s2)ccc1Cl	SW480 rerep inconclusive, VP16 counter 1µM, MCF10A rerep inconclusive, ELG1 repair inh inconclusive, RORgamma inh 0.63µM
CNC1=C(N(C(C)=O)c2ccc(Br)cc2)C(=O)c2ccccc2C1=O	SW480 rerep 8.2µM, VP16 counter 13µM, MCF10A rerep 0.58µM, ELG1 repair inh 3.7µM, RORgamma inh 5.6µM
Cc1onc(-c2ccccc2)c1C(=O)NNC(=S)NC(=O)c1ccc(Cl)cc1Cl	VP16 counter 11µM, MCF10A rerep inconclusive, RORgamma inh 4.5µM
COc1ccc(N2CCN(c3ncnc4scc(-c5ccccc5)c34)CC2)cc1	MCF10A rerep inconclusive, ELG1 repair inh 16µM
CSc1cccc(NC(=O)C2CCCN(S(=O)(=O)c3ccc(F)cc3)C2)c1 (configuration not stated)	ELG1 repair inh 21µM
CN(C)C(=S)N=c1ssc(=S)n1Cc1cccnc1	SW480 rerep 18µM, MCF10A rerep 12µM (no result: VP16 counter, ELG1 repair inh, RORgamma inh)
COc1ccc(COc2cc(-c3cccc(OC)c3)nc3ccc(NC(=O)c4cccnc4)cc23)cc1	SW480 rerep inconclusive, VP16 counter inconclusive, MCF10A rerep inconclusive, ELG1 repair inh 2.9µM, RORgamma inh inconclusive
CCCOc1ccc(CSc2nc3ccccc3[nH]2)cc1	VP16 counter 6.31µM, ELG1 repair inh inconclusive, RORgamma inh inconclusive
COc1cc(C2Nc3cc(C)c(C)cc3NC3=C2C(=O)CC(C)(C)C3)ccc1OC(C)=O (configuration not stated)	none
O=C(Nc1ccc(S(=O)(=O)Nc2nccs2)cc1)c1cccc(N2C(=O)c3ccccc3C2=O)c1	none
CC(=O)c1cccc(NC(=O)CC2S/C(=N/N=C/c3ccccc3)NC2=O)c1 (configuration not stated)	none
Cc1cc(-c2ccccc2)nc(N/N=C/c2ccc([N+](=O)[O-])cc2)n1	ELG1 repair inh 13µM
O=C(Nc1cccc(-c2cccc(F)c2)c1)C1CCN(C2CCOCC2)CC1	none
CN(C)c1ccc(C(=O)OCC#CCSc2nnc(-c3cccc4ccccc34)o2)cc1	none (no result: VP16 counter, RORgamma inh)
N=c1c(C(=O)NC2CCCC2)cc2c(=O)n3ccccc3nc2n1CCN1CCOCC1	SW480 rerep 2.8µM, MCF10A rerep inconclusive
O=C(NC(=S)NCCN1CCOCC1)c1ccccc1	SW480 rerep inconclusive, ELG1 repair inh inconclusive, RORgamma inh inconclusive
O=c1[nH]c(/C=C/c2ccc(OC(F)F)cc2)nc2c1cnn2-c1ccccc1	SW480 rerep 9.2µM, MCF10A rerep 14.6µM, ELG1 repair inh inconclusive
Cc1ccccc1-c1nnn(CC(=O)NC(=O)NC2CCCC2)n1	none (no result: VP16 counter, RORgamma inh)
COc1ccc(CC(=O)Nc2oc(-c3ccccc3)c(-c3ccccc3)c2C#N)cc1OC	ELG1 repair inh 23.1µM, RORgamma inh inconclusive
CCc1ccc(/C=C2\Oc3ccc(C(=O)OC)cc3C2=O)cc1	VP16 counter inconclusive, ELG1 repair inh inconclusive
CCOC(=O)/C=C/c1cnn(-c2ccccc2)c1	VP16 counter inconclusive, ELG1 repair inh inconclusive, RORgamma inh inconclusive
O=C1N=C(N2CCCC2)CN1c1ccccc1	none
Cc1ccc(-c2nc3cnccn3c2Nc2c(C)cccc2C)o1	SW480 rerep inconclusive, MCF10A rerep 21µM, ELG1 repair inh inconclusive, RORgamma inh 11µM
Cc1nc2ccccc2c2c(N)c3ccccc3n12	SW480 rerep inconclusive, ELG1 repair inh 26µM
CCCOC1CCCN(C(=O)CCc2nnc(-c3ccc4c(c3)OCO4)o2)C1 (configuration not stated)	ELG1 repair inh inconclusive
COC(=O)CSc1ncnc2c1cnn2Cc1ccccc1	RORgamma inh 10µM
CC1CC2=C(NC(=S)NC2c2cccc(F)c2)/C(=C/c2cccc(F)c2)C1 (configuration not stated)	VP16 counter 4.5µM, MCF10A rerep inconclusive, ELG1 repair inh inconclusive, RORgamma inh 1µM
COc1ccc2oc(=O)c(-c3csc(Nc4cccc(O)c4)n3)cc2c1	SW480 rerep inconclusive, MCF10A rerep 23µM, ELG1 repair inh 26µM
Cc1ccccc1CN1CCCOCCS1(=O)=O	none
COc1ccccc1CNC(=O)c1ccccc1NC(=O)C1=C(C)OCCS1	ELG1 repair inh inconclusive
Cc1ccc(C(=O)O)cc1-c1ccc(/C=C2/NC(=O)N(c3ccccc3)C2=O)o1	SW480 rerep inconclusive, MCF10A rerep 13µM, RORgamma inh inconclusive
CC(C)CNC(=O)c1c(N)n(/N=C/c2cccnc2)c2nc3ccccc3nc12	none (no result: SW480 rerep, MCF10A rerep)
CCOc1cc(Br)c(C(=O)O)cc1OCC	none
COc1cccc(N2CCN(C(=O)c3cc4c(=O)n(Cc5ccccc5)ccc4nc3C)CC2)c1	ELG1 repair inh inconclusive
CC(=O)Cc1nnn(-c2cc(C)on2)n1	none (no result: SW480 rerep, MCF10A rerep)
C/C(=C\c1ccco1)C1C(C#N)=C(N)OC2=C1C(=O)CC(C)(C)C2 (configuration not stated)	none
Cc1cc(C)nc(NC(=NCCc2c[nH]c3ccccc23)NC(=O)Nc2ccccc2)n1	SW480 rerep inconclusive, MCF10A rerep 26µM, ELG1 repair inh 15µM
CC(C(=O)Nc1ccccn1)c1ccccc1 (configuration not stated)	none
COc1ccc(Cn2c(=O)c3[nH]cnc3n(-c3ccccc3C)c2=O)cc1	SW480 rerep 16.4µM, MCF10A rerep 16.4µM
O=C(O)c1cccc(NC(=O)c2ccc(COc3ccc(Cl)cc3)cc2)c1	ELG1 repair inh inconclusive
O=C(NC(=S)NCc1cccnc1)c1cc2ccccc2o1	MCF10A rerep inconclusive, RORgamma inh 12.6µM
O=C(CNS(=O)(=O)c1ccc(F)cc1)N1CCCC1	MCF10A rerep inconclusive (no result: VP16 counter, ELG1 repair inh, RORgamma inh)
NC(=O)c1ccc(-c2ncc(-c3ccccc3)o2)cc1	VP16 counter 11µM, MCF10A rerep inconclusive, ELG1 repair inh inconclusive, RORgamma inh 1.8µM
Cc1ccccc1OCc1n[nH]c(=S)n1Cc1ccccc1	VP16 counter inconclusive, MCF10A rerep inconclusive, RORgamma inh 3.5µM
Clc1c(-c2ccccc2)nnn1-c1ccccc1	ELG1 repair inh inconclusive
